This passage reports growth inhibition results from PubChem BioAssay (NCI).

Test [1] can be described thus: NCI Yeast Anticancer Drug Screen. Data for the rad50 strain (AID 155).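 Also: 0% = growth of vehicle-only cultures of the same strain.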 To be noted: S. cerevisiae rad50 strain growth inhibition; at 50.0 µM; hits give high values. The gist of the method:
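Compounds were tested on a yeast strain with an engineered DNA damage repair alteration; the reported value is growth inhibition normalised to vehicle treatment.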

A short description of test [2]: NCI Yeast Anticancer Drug Screen. Data for the mec2-1 strain (AID 157). The note with it: S. cerevisiae mec2-1 strain, at 50.0 µM, hits give high values. The gist of the method: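 Cells of the genetically defined mec2-1 yeast strain are incubated with test compound. Inhibition of growth is calculated against vehicle-treated controls.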
Test [3] is described as follows: NCI Yeast Anticancer Drug Screen. Data for the sgs1 mgt1 strain (AID 161).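 Also: 0% = growth of cultures given vehicle only.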 The note with it: S. cerevisiae sgs1 mgt1 strain, at 50.0 µM, hits give high values. In short, it runs like this:
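Mutant yeast exposed to compound; growth scored against vehicle-only wells.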

The nature of test [4]: NCI Yeast Anticancer Drug Screen. Data for the cln2 rad14 strain (AID 165).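 Also: 0% = growth equal to vehicle treated cultures.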 The note with it: S. cerevisiae cln2 rad14 strain, at 50.0 µM, hits give high values. In short, it runs like this: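 The screen exposed genetically defined yeast (cln2 rad14) to test compounds and scored growth inhibition relative to vehicle-treated controls.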
Test [5] is described as follows: NCI Yeast Anticancer Drug Screen. Data for the bub3 strain (AID 167). The note with it: S. cerevisiae bub3 mutant strain, at 50.0 µM, hits give high values. The gist of the method:
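Growth of a checkpoint-deficient yeast mutant is measured after compound exposure. Values represent inhibition relative to vehicle.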

A short description of test [6]: NCI Yeast Anticancer Drug Screen. Data for the mlh1 rad18 strain (AID 175). To be noted: S. cerevisiae mlh1 rad18 strain growth inhibition; at 50.0 µM; hits give high values. In short, it runs like this: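 Compound-treated yeast growth, normalised to vehicle controls. Strain bears defined DNA repair mutations.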

The panel holds about 79,000 compounds, 15% with a hit somewhere; the sample as a whole holds those more often. Unmarked numbers belong to inactive results. Activity calls are given as the source filed them. Rule as the data show it: active = growth inhibition above about 70%; inactive = the rest.

With `CN(C)Cc1cc(Cl)c(O)c(CN(C)C)c1`, the growth inhibition in test [1] was -17.6%; in test [2] it was -43.5%; in test [3] it was -38.4%; in test [4], 23.7%; in test [5] it was -30.6%; in test [6], 15.1%.
As for `Cc1ccc(N=Nc2ccc(O)c(CN(C)C)c2)cc1`, the growth inhibition in test [1] is -14.6%; in test [2], -9.15%; in test [3], -24.4%; in test [4] it was -39.8%; in test [5] it was 18%; in test [6], -17.1%.
For the compound `Cc1[nH]c(=O)[nH]c(=O)c1N`, the growth inhibition in test [1] is 4.8%; in test [2] it was -10.4%; in test [3], -28.9%; in test [4], -19.4%; in test [5], -2.9%; in test [6], 2%.
For `NC(N)=NCCCS`, the growth inhibition in test [1] is 11.9%; in test [2], 11.3%; in test [3], 14.3%; in test [4], -7.8%; in test [5], 4.15%; in test [6], 7.05%.
For `COC12CC3C4CCC5CC(O)CCC5(C)C4CCC3(C)C1C(C)C1(CCC(C)CO1)O2` (stereo not given), the growth inhibition in test [1] was 33.6%; in test [2], 8.7%; in test [3], 13.1%; in test [4], 19.8%; in test [5] it was 1.05%; in test [6] it was -0.4%.
Take `O=C(Cc1ccccc1CCO)NCCc1ccccc1`: the growth inhibition in test [1] was 5.35%; in test [2], 1.55%; in test [3] it was -32.9%; in test [4], 24.8%; in test [5], -21.8%; in test [6] it was -14.9%.
Consider `CCOc1nc(N)nc(C)c1N=Nc1ccc(C)cc1`, for which the growth inhibition in test [1] was 1.75%; in test [2], -8.45%; in test [3], -4.5%; in test [4] it was -34.4%; in test [5], -5.05%; in test [6], 2.45%.
For the compound `C[N+](C)(C)CC(=O)N/N=C(\Cc1nc2ccc([N+](=O)[O-])cc2[nH]c1=O)C(=O)Nc1nc2ccc([N+](=O)[O-])cc2s1`, the growth inhibition in test [1] is 47.2%; in test [2], 29.9%; in test [3] it was 24.6%; in test [4], -6.05%; in test [5], 53.2%; in test [6], 16.9%.
Turning to `O=S(=O)(O)c1cc(S(=O)(=O)O)c2c(Nc3ccnc4ccccc34)ccc(S(=O)(=O)O)c2c1`, the growth inhibition in test [1] is -8.25%; in test [2] it was -1.3%; in test [3], -19.2%; in test [4], 3.6%; in test [5], -8.45%; in test [6], 13.8%.
Consider `S=c1cc(Cc2ccccc2)[nH]c(=S)[nH]1`, for which the growth inhibition in test [1] was -1.2%; in test [2] it was -11.1%; in test [3] it was -6.15%; in test [4], -7.75%; in test [5], -14%; in test [6], 4.85%.
`Cc1nc(/C=C2\C(=O)C=Cc3ccccc32)c(O)o1`: the growth inhibition in test [1] is 7.85%; in test [2], -6.3%; in test [3] it was 8.35%; in test [4], -63%; in test [5], 16%; in test [6] it was 0.3%.
Turning to `Cc1[nH]c2ccccc2c1C(c1cc(Cl)cc(Cl)c1O)c1c(C)[nH]c2ccccc12`, the growth inhibition in test [1] was 29.8%; in test [2], 26.1%; in test [3], 25.8%; in test [4], -1.9%; in test [5], -5.05%; in test [6] it was 37.8%.
Turning to `c1scc2c1COCCOCCOCCOCc1cscc1COCCOCCOCCOC2`, the growth inhibition in test [1] is -20.2%; in test [2], -26.1%; in test [3] it was -38.4%; in test [4], 26.6%; in test [5] it was -30.4%; in test [6] it was -46.5%.
Consider `Cn1c2c(c3ccccc31)CC1c3c(c4ccccc4n3C)CC21` (stereo not given), for which the growth inhibition was -79% in test [1]; -51% in test [2]; -49% in test [3]; -26.2% in test [4]; -18.6% in test [5]; -45.4% in test [6].
On to `ClC1=CC(Cl)=C2N=C(N3CCCC3)N=C3N=C(N4CCCC4)N=C1N32`, for which the growth inhibition in test [1] was -15.2%; in test [2], -5.45%; in test [3], -19.7%; in test [4] it was -10.6%; in test [5] it was 1.6%; in test [6], 4.55%.
`CCCCC(CC)COC(=O)COc1ccc(C(C)c2ccc(OCC(=O)OCC(CC)CCCC)cc2)cc1` (stereo not given): the growth inhibition in test [1] is -6.6%; in test [2], 10.5%; in test [3] it was 7.9%; in test [4], -3.55%; in test [5], 3.2%; in test [6], -38.2%.
In the case of `CC(=O)N(C)c1ccc(C)cc1`, the growth inhibition in test [1] is -14.9%; in test [2], -1.05%; in test [3], -4.35%; in test [4], -27.6%; in test [5] it was -4.2%; in test [6], 7%.
On to `CCCCOC(=O)c1ccc(OC(=O)Nc2cccc(Cl)c2)cc1`, for which the growth inhibition in test [1] was 13.2%; in test [2], 2.3%; in test [3] it was 6.15%; in test [4], 12.2%; in test [5] it was 70.7% (active); in test [6] it was 30.1%.
On to `O=C(O)/C(=C\c1ccccc1Cl)S(=O)(=O)c1ccccc1`, for which the growth inhibition in test [1] is -25.5%; in test [2], -6.45%; in test [3], -12.6%; in test [4] it was -0.35%; in test [5] it was -16%; in test [6] it was 15.1%.
Turning to `CN(C)C=NC1CC(C)(C)NC(C)(C)C1`, the growth inhibition in test [1] was -18.2%; in test [2], 2.2%; in test [3] it was 3.1%; in test [4], -49.1%; in test [5] it was 13.2%; in test [6] it was -12.9%.
